From the supplement of paper PMC10849652
The full data set covers some 8,800 targets. This sample favours those with a hit. About 0.5% of all pairs of compound and target were hits.

Assays:
Experiment in all cases: log2 fold change, soluble protein after heating vs DMSO (PISA); higher = thermal stabilisation; K562 lysate, 10 uM; active = over 0.2 and 3.5 SD of the protein, either way, in both replicates (recomputed)
erlotinib = compound: C#Cc1cccc(Nc2ncnc3cc(OCCOC)c(OCCOC)cc23)c1 [erlotinib]
Method in brief: (§1)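 Following dounce homogenisation of K562 pellets in PBS pH 7.4 with 1 mM MgCl2, crude extract at 1 mg/mL protein was incubated for 30 min with 10 μM compound. Aliquots were then heated for 3 min over 48°C-58°C and pooled, NP-40 was added to 0.5% at 4°C, and soluble protein was recovered as the supernatant at 21,000xg for 90 min. Channel-sum-equalised TMTpro 16plex LC-MS/MS quantified this protein. Each value, from duplicates, is a log-two fold change in thermal stability relative to solvent controls.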

[1] = compound: C/C(=N\NC(=O)C1=CC(=CC=C1)S(=O)(=O)N2CCOCC2)/C3=C(C=CC(=C3)Cl)O
Method in brief: as §1

[2] = compound: C1=CC(=CC=C1C2=NC3=C(N2)C=C(C=C3)C(=O)N)OC4=CC=C(C=C4)Cl
Method in brief: as §1

[3] = compound: C1=CC2=C(C=CC(=C2)/C=C\3/C(=O)NC(=NCC4=CC=CS4)S3)N=C1
Method in brief: as §1

[4] = compound: C1=CC2=NC=CN=C2C=C1/C=C/3\C(=O)NC(=O)S3
Method in brief: as §1

[5] = compound: C1=CC=C(C=C1)C2=NC(=C(N2)C3=CC=NC=C3)C4=CC(=C(C=C4)Cl)O
Method in brief: as §1

[6] = compound: C1=CC=C2C(=C1)C3=NNC4=CC=CC(=C43)C2=O
Method in brief: as §1

[7] = compound: C1CCN(C1)C(=O)NC2=CC=CC(=C2)NC3=NC=C(C(=N3)NCCC4=CN=CN4)Br
Method in brief: as §1

[8] = compound: C1CN(CCC1(CC2=CC=C(C=C2)Cl)N)C3=NC=NC4=C3C=CN4
Method in brief: as §1

IRAK-1-4 Inhibitor I = compound: C1COCCN1CCN2C3=CC=CC=C3N=C2NC(=O)C4=CC(=CC=C4)[N+](=O)[O-] [IRAK-1-4 Inhibitor I]
Method in brief: as §1

ibrutinib = compound: C=CC(=O)N1CCC[C@@H](n2nc(-c3ccc(Oc4ccccc4)cc3)c3c(N)ncnc32)C1 [ibrutinib]
Method in brief: as §1

[9] = compound: CC(=O)c1cnc2ccc(-c3cc(Cl)c(O)c(Cl)c3)nc2c1N[C@H]1CC[C@H](CN(C)C)CC1
Method in brief: as §1

ralimetinib = compound: CC(C)(C)Cn1c(N)nc2ccc(-c3[nH]c(C(C)(C)C)nc3-c3ccc(F)cc3)nc21 [ralimetinib]
Method in brief: as §1

[10] = compound: CC(C)(O)CC(=O)NCCn1ccc2ncnc(Nc3ccc(Oc4cccc(C(F)(F)F)c4)c(Cl)c3)c21
Method in brief: as §1

[11] = compound: CC(C)C1=C2N=C(C=C(N2N=C1)NCC3=CC=CC=C3)NCCCCCCN
Method in brief: as §1

[12] = compound: CC1=C(C(CC(=O)N1)C2=CC=C(C=C2)C(F)(F)F)C(=O)NC3=C(C=C4C(=C3)C=NN4)F
Method in brief: as §1

[13] = compound: CC1=C(C2=C(C=C1)C(=O)C3=CC=CC=C3N2CCCN)C
Method in brief: as §1

[14] = compound: CC1=C(C=C(C=C1)NC(=O)C2=CC(=CC=C2)C(C)(C)C#N)NC3=CC4=C(C=C3)N=CN(C4=O)C
Method in brief: as §1

[15] = compound: CC1=C(C=C(C=C1)NC(=O)C2=CC(=CC=C2)N(C)C)NC(=O)C3=CC=C(C=C3)O
Method in brief: as §1

[16] = compound: CC1=CC=C(C=C1)SC2=C3C=C(SC3=CN=C2)C(=O)N
Method in brief: as §1

Measured: log2 fold change

HAUS3 (UniProt Q68CZ6)
inactive: erlotinib 0.022 | [1] 0.01 | [2] -0.033 | [3] 0.016 | [4] -0.028 | [5] 0.004 | [6] -0.06 | [7] -0.045 | [8] 0.019 | IRAK-1-4 Inhibitor I 0.025 | ibrutinib -0.025 | [9] -0.021 | ralimetinib 0.009 | [10] -0.019 | [11] 0.001 | [12] 0.022 | [13] 0.026 | [14] 0.014 | [15] 0.025 | [16] 0.025

HAUS5 (UniProt O94927)
Sequence of UniProt O94927 (O94927 whole entry, looked up): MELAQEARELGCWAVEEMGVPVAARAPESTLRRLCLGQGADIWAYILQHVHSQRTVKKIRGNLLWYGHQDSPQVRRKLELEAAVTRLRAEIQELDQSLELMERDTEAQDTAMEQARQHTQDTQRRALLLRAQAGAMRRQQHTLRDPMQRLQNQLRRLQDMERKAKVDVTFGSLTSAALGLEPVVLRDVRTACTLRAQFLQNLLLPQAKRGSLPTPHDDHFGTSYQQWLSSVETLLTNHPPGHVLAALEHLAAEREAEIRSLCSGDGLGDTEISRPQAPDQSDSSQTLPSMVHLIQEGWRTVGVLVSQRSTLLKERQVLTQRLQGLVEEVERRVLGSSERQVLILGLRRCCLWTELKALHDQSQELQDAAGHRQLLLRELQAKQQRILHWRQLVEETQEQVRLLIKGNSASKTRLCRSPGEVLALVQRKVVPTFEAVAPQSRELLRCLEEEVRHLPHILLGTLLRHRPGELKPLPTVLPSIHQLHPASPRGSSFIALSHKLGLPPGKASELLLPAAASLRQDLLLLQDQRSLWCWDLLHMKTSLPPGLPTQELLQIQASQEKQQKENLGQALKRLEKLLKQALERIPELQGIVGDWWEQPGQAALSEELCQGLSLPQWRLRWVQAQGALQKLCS
inactive: erlotinib 0.046 | [1] 0.021 | [2] -0.071 | [3] -0.015 | [4] -0.045 | [5] -0.009 | [6] 0.113 | [7] 0.031 | [8] -0.017 | IRAK-1-4 Inhibitor I 0.033 | ibrutinib 0 | [9] 0.002 | ralimetinib 0.034 | [10] 0.017 | [11] 0.027 | [12] -0.027 | [13] 0 | [14] 0 | [15] 0.033 | [16] 0.021

HNRNPUL1 (UniProt Q9BUJ2)
inactive: erlotinib -0.039 | [1] 0.011 | [2] 0.002 | [3] -0.016 | [4] -0.023 | [5] -0.045 | [6] 0.03 | [7] 0.01 | [8] -0.02 | IRAK-1-4 Inhibitor I -0.032 | ibrutinib 0.028 | [9] -0.13 | ralimetinib 0.017 | [10] -0.014 | [11] -0.019 | [12] 0 | [13] -0.012 | [15] 0 | [16] 0.007
active: [14] -0.275

GSK3B isoform 2 (UniProt P49841)
Sequence of UniProt P49841 (P49841 whole entry, looked up): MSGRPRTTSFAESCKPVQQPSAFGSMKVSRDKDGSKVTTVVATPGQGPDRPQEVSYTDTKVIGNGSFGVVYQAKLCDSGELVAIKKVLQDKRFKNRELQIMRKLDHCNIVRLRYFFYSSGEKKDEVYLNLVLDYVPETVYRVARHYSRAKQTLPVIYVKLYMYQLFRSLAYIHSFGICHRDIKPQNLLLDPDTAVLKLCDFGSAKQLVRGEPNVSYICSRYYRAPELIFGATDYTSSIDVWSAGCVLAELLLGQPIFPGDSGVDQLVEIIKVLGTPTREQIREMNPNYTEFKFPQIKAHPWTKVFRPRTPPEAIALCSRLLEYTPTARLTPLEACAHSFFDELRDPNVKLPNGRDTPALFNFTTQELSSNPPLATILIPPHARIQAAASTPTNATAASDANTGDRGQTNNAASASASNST
inactive: erlotinib 0.043 | [1] -0.323 | [2] 0.036 | [3] 0.145 | [4] 0.085 | [5] 0.459 | [6] 0.132 | [7] 0.202 | [8] -0.011 | IRAK-1-4 Inhibitor I -0.002 | ibrutinib -0.064 | [9] 0.344 | ralimetinib -0.012 | [10] -0.008 | [11] -0.016 | [12] -0.04 | [13] -0.006 | [14] -0.018 | [15] -0.029 | [16] 0.189

GPX4 (UniProt P36969)
Sequence of UniProt P36969 (P36969 whole entry, looked up): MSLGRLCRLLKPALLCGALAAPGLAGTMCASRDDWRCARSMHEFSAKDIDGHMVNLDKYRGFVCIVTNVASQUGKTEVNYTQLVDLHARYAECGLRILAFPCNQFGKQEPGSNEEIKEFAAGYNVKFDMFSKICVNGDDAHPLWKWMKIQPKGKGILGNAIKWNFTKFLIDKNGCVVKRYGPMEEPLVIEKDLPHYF
inactive: erlotinib 0.02 | [1] 0.051 | [2] -0.037 | [3] -0.016 | [4] 0.04 | [5] -0.029 | [6] -0.06 | [7] 0.024 | [8] 0.021 | IRAK-1-4 Inhibitor I 0.012 | ibrutinib -0.013 | [9] 0.01 | ralimetinib 0.011 | [10] 0.018 | [11] -0.004 | [12] 0.006 | [13] -0.002 | [14] 0.014 | [15] 0.003 | [16] 0.039

IMPDH2 (UniProt P12268)
inactive: erlotinib 0.001 | [1] -0.009 | [2] -0.018 | [3] -0.018 | [4] -0.013 | [5] -0.028 | [6] -0.003 | [7] 0.019 | [8] -0.003 | IRAK-1-4 Inhibitor I 0.011 | ibrutinib 0.049 | [9] -0.003 | ralimetinib 0.034 | [10] 0.028 | [11] 0.025 | [12] -0.034 | [13] 0.019 | [14] 0.017 | [15] -0.006 | [16] 0.016

HAUS6 (UniProt Q7Z4H7)
inactive: erlotinib 0.031 | [1] 0.102 | [2] -0.038 | [3] -0.035 | [4] -0.008 | [5] 0.019 | [6] 0.024 | [7] -0.015 | [8] 0.039 | IRAK-1-4 Inhibitor I 0.017 | ibrutinib 0.025 | [9] -0.054 | ralimetinib 0.027 | [10] -0.003 | [11] -0.015 | [12] 0.029 | [13] 0.01 | [14] -0.008 | [15] 0.073 | [16] 0.078

HSPA8 (UniProt E9PK54)
inactive: erlotinib 0.045 | [1] -0.222 | [2] -0.045 | [3] -0.099 | [4] 0.014 | [5] -0.044 | [6] 0 | [7] -0.043 | [8] -0.008 | IRAK-1-4 Inhibitor I -0.141 | ibrutinib 0.065 | [9] -0.086 | ralimetinib -0.013 | [10] -0.132 | [11] 0.004 | [12] -0.019 | [13] 0.008 | [14] -0.076 | [15] -0.019 | [16] 0.014

HDHD5 (UniProt Q9BXW7)
Sequence of UniProt Q9BXW7 (Q9BXW7 whole entry, looked up): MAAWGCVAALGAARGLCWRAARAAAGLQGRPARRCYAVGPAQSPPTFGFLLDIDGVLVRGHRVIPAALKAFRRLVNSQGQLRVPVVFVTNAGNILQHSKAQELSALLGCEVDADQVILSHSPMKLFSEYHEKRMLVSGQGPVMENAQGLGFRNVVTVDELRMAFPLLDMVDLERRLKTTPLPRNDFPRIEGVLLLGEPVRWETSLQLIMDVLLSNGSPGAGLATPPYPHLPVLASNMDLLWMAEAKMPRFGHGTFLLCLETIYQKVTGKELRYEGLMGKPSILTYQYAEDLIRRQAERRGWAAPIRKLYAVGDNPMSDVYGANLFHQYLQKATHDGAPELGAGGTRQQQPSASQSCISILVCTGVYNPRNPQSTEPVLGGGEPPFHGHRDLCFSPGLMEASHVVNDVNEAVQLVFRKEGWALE
inactive: erlotinib -0.015 | [1] -0.038 | [2] 0.012 | [3] 0.07 | [4] 0.022 | [5] -0.006 | [6] -0.027 | [7] -0.023 | [8] -0.05 | IRAK-1-4 Inhibitor I 0.051 | ibrutinib -0.027 | [9] 0.018 | ralimetinib 0 | [10] 0.073 | [11] -0.042 | [12] 0.011 | [13] -0.023 | [14] -0.007 | [15] 0.024 | [16] -0.001

GTF3C3 (UniProt Q9Y5Q9)
Sequence of UniProt Q9Y5Q9 (Q9Y5Q9 whole entry, looked up): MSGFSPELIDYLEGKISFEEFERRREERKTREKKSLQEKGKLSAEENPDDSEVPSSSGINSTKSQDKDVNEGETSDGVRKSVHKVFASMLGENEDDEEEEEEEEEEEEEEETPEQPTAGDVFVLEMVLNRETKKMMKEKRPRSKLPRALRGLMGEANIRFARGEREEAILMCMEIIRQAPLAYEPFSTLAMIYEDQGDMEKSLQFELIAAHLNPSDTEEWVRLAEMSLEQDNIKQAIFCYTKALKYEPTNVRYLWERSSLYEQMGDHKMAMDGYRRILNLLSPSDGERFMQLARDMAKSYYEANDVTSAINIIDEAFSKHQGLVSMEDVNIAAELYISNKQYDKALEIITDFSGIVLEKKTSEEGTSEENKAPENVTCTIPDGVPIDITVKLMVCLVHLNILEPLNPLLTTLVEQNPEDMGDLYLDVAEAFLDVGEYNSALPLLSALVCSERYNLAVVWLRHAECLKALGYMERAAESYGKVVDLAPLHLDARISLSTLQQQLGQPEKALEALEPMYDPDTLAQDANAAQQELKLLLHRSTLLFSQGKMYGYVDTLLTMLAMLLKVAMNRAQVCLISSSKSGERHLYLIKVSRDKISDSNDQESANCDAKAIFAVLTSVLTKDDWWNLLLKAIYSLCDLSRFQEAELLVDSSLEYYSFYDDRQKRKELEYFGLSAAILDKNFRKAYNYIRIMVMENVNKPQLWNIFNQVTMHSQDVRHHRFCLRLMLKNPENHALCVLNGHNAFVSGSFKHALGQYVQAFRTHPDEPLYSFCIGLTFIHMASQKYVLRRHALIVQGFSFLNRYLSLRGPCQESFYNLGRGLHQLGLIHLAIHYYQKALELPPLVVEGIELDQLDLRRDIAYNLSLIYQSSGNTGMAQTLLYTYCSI
inactive: erlotinib 0.016 | [1] 0.013 | [2] -0.013 | [3] 0.025 | [4] 0 | [5] -0.005 | [6] -0.065 | [7] 0 | [8] 0.031 | IRAK-1-4 Inhibitor I -0.001 | ibrutinib 0.033 | [9] -0.001 | ralimetinib 0.027 | [10] -0.005 | [11] 0.02 | [12] -0.003 | [13] -0.112 | [14] 0.014 | [15] 0.047 | [16] -0.007

GRK6 isoform 2 (UniProt P43250)
Sequence of UniProt P43250 (P43250 whole entry, looked up): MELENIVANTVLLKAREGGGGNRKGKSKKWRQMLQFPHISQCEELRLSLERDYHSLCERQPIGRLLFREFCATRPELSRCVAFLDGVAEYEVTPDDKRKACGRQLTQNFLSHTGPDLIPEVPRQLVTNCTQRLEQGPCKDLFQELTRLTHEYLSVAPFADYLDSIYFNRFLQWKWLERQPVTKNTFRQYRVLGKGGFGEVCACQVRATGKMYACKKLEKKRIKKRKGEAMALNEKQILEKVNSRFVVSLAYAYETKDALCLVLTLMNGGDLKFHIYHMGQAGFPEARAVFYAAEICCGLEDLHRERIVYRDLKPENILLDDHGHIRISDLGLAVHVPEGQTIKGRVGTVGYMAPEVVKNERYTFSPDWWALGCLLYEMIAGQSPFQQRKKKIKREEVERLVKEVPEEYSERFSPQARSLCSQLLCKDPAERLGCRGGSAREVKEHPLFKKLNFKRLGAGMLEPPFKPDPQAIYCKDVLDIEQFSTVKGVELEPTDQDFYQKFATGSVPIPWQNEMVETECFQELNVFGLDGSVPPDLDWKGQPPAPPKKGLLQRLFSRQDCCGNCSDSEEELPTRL
inactive: erlotinib -0.014 | [1] -0.126 | [2] 0.015 | [3] -0.009 | [4] -0.046 | [5] -0.063 | [6] 0.284 | [7] -0.161 | [8] 0.108 | IRAK-1-4 Inhibitor I 0.053 | ibrutinib 0.083 | [9] 0.04 | ralimetinib -0.073 | [10] -0.068 | [11] -0.036 | [12] 0.021 | [13] -0.092 | [14] 0.048 | [15] -0.049 | [16] -0.005

IFNGR1 (UniProt P15260)
Sequence of UniProt P15260 (P15260 whole entry, looked up): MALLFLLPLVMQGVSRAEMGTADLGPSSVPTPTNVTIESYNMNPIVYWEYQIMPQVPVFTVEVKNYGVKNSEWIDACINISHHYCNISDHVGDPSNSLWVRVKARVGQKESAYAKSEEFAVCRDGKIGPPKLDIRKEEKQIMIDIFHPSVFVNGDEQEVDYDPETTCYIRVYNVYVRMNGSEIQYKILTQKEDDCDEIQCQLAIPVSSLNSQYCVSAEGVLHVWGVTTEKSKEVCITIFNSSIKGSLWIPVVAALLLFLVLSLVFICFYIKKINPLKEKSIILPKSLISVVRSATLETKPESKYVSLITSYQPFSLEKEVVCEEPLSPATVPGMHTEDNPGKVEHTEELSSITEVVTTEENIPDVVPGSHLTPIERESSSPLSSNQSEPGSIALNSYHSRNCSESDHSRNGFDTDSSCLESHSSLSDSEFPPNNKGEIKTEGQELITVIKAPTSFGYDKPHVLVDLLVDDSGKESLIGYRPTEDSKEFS
inactive: erlotinib 0.06 | [1] -0.064 | [2] 0.07 | [3] -0.134 | [4] -0.127 | [5] -0.021 | [6] -0.264 | [7] -0.075 | [8] 0.073 | IRAK-1-4 Inhibitor I 0.107 | ibrutinib -0.033 | [9] -0.12 | ralimetinib -0.018 | [10] -0.256 | [11] -0.014 | [12] 0.162 | [13] -0.077 | [14] 0.017 | [15] 0.073 | [16] -0.213

GSTZ1 (UniProt G3V4T6)
inactive: erlotinib 0.018 | [1] -0.034 | [2] 0.032 | [3] -0.003 | [4] 0.02 | [5] -0.043 | [6] 0.026 | [7] 0.017 | [8] 0.064 | IRAK-1-4 Inhibitor I 0.016 | ibrutinib 0 | [9] 0 | ralimetinib 0.014 | [10] -0.019 | [11] 0.004 | [12] 0.01 | [13] 0.036 | [14] -0.02 | [15] -0.003 | [16] -0.016

ILKAP (UniProt Q9H0C8)
Sequence of UniProt Q9H0C8 (Q9H0C8 whole entry, looked up): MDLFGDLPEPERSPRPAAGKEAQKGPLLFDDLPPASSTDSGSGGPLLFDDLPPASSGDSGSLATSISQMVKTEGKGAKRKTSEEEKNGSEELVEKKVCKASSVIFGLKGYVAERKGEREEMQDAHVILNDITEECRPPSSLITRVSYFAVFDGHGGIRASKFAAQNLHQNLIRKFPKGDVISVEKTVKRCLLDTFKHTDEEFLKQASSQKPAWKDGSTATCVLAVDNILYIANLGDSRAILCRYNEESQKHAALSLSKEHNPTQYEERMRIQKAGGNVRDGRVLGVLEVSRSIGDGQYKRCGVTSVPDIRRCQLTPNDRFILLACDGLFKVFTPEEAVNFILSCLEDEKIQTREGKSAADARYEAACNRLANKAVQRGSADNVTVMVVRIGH
inactive: erlotinib -0.042 | [1] -0.01 | [2] -0.007 | [3] 0.027 | [4] -0.021 | [5] -0.005 | [6] 0.015 | [7] -0.022 | [8] -0.043 | IRAK-1-4 Inhibitor I 0.004 | ibrutinib -0.018 | [9] 0 | ralimetinib -0.007 | [10] 0.031 | [11] -0.032 | [12] 0.007 | [13] 0.037 | [14] -0.016 | [15] 0 | [16] -0.002

INTS8 (UniProt Q75QN2)
Sequence of UniProt Q75QN2 (Q75QN2 whole entry, looked up): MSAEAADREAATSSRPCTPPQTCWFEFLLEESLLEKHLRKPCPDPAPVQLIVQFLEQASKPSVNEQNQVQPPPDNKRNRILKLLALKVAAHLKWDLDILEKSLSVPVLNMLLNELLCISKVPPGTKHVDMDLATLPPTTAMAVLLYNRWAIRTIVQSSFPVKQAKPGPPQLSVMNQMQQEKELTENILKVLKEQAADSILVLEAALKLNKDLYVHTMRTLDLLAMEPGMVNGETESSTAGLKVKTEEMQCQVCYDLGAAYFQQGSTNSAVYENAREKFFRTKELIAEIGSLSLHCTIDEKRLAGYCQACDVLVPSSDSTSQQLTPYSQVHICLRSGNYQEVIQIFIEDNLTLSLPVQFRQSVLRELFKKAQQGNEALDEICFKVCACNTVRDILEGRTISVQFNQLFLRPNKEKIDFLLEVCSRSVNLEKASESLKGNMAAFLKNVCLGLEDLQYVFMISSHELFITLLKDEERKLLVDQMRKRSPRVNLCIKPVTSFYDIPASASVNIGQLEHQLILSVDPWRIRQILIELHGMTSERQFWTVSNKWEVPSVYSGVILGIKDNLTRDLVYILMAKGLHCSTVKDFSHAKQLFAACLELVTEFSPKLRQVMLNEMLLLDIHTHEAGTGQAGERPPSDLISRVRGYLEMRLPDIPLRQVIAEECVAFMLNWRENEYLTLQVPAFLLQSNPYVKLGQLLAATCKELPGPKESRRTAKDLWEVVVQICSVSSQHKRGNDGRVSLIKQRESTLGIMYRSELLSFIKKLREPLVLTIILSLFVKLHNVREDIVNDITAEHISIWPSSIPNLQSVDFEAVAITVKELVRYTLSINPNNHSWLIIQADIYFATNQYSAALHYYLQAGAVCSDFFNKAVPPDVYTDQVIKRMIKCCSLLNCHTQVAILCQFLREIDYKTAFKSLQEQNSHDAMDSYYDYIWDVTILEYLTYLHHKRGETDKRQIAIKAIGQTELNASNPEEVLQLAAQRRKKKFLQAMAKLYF
inactive: erlotinib -0.002 | [1] 0.043 | [2] -0.051 | [3] 0.02 | [4] -0.048 | [5] 0.037 | [6] -0.004 | [7] 0.066 | [8] -0.035 | IRAK-1-4 Inhibitor I 0.015 | ibrutinib 0.024 | [9] 0.028 | ralimetinib 0.058 | [10] -0.028 | [11] 0.009 | [12] -0.021 | [13] -0.179 | [14] 0.023 | [15] -0.033 | [16] 0.031

ILK (UniProt Q13418)
inactive: erlotinib 0.112 | [1] 0.025 | [2] 0.019 | [3] 0.012 | [4] 0.002 | [5] -0.018 | [6] -0.04 | [7] 0.029 | [8] -0.035 | IRAK-1-4 Inhibitor I 0.045 | ibrutinib 0.017 | [9] 0.006 | ralimetinib 0 | [10] -0.022 | [11] -0.007 | [12] 0.013 | [13] -0.02 | [14] 0.049 | [15] -0.001 | [16] 0.057
